Measurements reported in PubChem BioAssay AID1159580 (chemical genetic matrix, 2015).
“And” between values parts separate entries of the source, which are not always exact repeats. Equal values may be shown once. The campaign covered roughly 5,500 compounds. About 2,000 (36%) were called active. Not shown: some 18% with an inconclusive outcome. Cut-off read from the data, not from the text of the source: active = normalized growth mostly below about 0.91 (no sharp cut-off); inconclusive = no clear call, values can overlap the other calls; inactive = mostly above about 0.92. The list shows a part of the results.

Test: chemical genetic growth profiling, strain panel (AID 1159580);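 note: tested at 20 µM; growth read once vehicle control cultures reached saturation at 30 °C; 1 = growth at the plate median or of vehicle wells; lower values mean less growth of the strain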
Details: growth OD

Measured: normalized growth

NC(=O)CN1CCCC1=O
inactive: S. cerevisiae deletion strains, locus YKL009W, strain mrt4, active compounds read low 1.01 | S. cerevisiae deletion strains, locus YKL068W, active compounds read low 1 | S. cerevisiae deletion strains, locus YKL085W, strain MDH1 (second series), active compounds read low 1.02 | S. cerevisiae deletion strains, locus YKL085W, strain MDH1, active compounds read low 1.02 | S. cerevisiae deletion strains, locus YKL160W, strain elf1, active compounds read low 0.967 | S. cerevisiae deletion strains, locus YKL190W, strain CNB1, active compounds read low 1 | S. cerevisiae deletion strains, locus YKR001C, strain vps1, active compounds read low 1.01 | S. cerevisiae deletion strains, locus YKR026C, strain gcn3, active compounds read low 0.992 | S. cerevisiae deletion strains, locus YKR091W, strain srl3, active compounds read low 0.995 | S. cerevisiae deletion strains, locus YLL001W, strain dnm1, active compounds read low 0.958 | S. cerevisiae deletion strains, locus YLL026W, active compounds read low 0.999 | S. cerevisiae deletion strains, locus YLL041C, strain sdh2, active compounds read low 0.992 | S. cerevisiae deletion strains, locus YLR027C, strain aat2, active compounds read low 0.999 | S. cerevisiae deletion strains, locus YLR039C, strain RIC1, active compounds read low 1.01 | S. cerevisiae deletion strains, locus YLR058C, strain SHM2, active compounds read low 1.01 | S. cerevisiae deletion strains, locus YLR102C, strain apc9, active compounds read low 1.01 | S. cerevisiae deletion strains, locus YLR113W, strain HOG1, active compounds read low 0.954 | S. cerevisiae deletion strains, locus YLR221C, strain rsa3, active compounds read low 0.989 | S. cerevisiae deletion strains, locus YLR258W, strain gsy2, active compounds read low 0.99 | S. cerevisiae deletion strains, locus YLR262C, strain YPT6 (second series), active compounds read low 0.987 | S. cerevisiae deletion strains, locus YLR262C, strain YPT6, active compounds read low 1.02 | S. cerevisiae deletion strains, locus YLR268W, strain sec22, active compounds read low 1.01 | S. cerevisiae deletion strains, locus YLR320W, strain mms22, active compounds read low 0.958 | S. cerevisiae deletion strains, locus YLR330W, strain CHS5, active compounds read low 0.996 | S. cerevisiae deletion strains, locus YLR342W, strain FKS1 (second series), active compounds read low 1.02 | S. cerevisiae deletion strains, locus YLR342W, strain FKS1, active compounds read low 0.98 | S. cerevisiae deletion strains, locus YLR357W, strain rsc2, active compounds read low 0.977 | S. cerevisiae deletion strains, locus YLR370C, strain arc18, active compounds read low 0.99 | S. cerevisiae deletion strains, locus YLR371W, strain rom2, active compounds read low 1.01 | S. cerevisiae deletion strains, locus YLR384C, strain iki3, active compounds read low 0.977 | S. cerevisiae deletion strains, locus YLR418C, strain cdc73, active compounds read low 1.01 | S. cerevisiae deletion strains, locus YML016C, strain PPZ1, active compounds read low 0.999 | S. cerevisiae deletion strains, locus YML032C, strain rad52, active compounds read low 1.01 | S. cerevisiae deletion strains, locus YML120C, strain ndi1, active compounds read low 0.983 | S. cerevisiae deletion strains, locus YML124C, strain tub3, active compounds read low 1.01 | S. cerevisiae deletion strains, locus YMR058W, strain fet3, active compounds read low 0.988 | S. cerevisiae deletion strains, locus YMR078C, strain ctf18, active compounds read low 1 | S. cerevisiae deletion strains, locus YMR125W, strain sto1, active compounds read low 0.996 | S. cerevisiae deletion strains, locus YMR129W, active compounds read low 1 | S. cerevisiae deletion strains, locus YMR205C, strain PFK2, active compounds read low 0.973 | S. cerevisiae deletion strains, locus YMR223W, strain ubp8, active compounds read low 1.01 | S. cerevisiae deletion strains, locus YMR231W, strain pep5, active compounds read low 0.997 | S. cerevisiae deletion strains, locus YMR263W, strain SAP30, active compounds read low 0.993 | S. cerevisiae deletion strains, locus YMR307W, strain GAS1, active compounds read low 1.06 | S. cerevisiae deletion strains, locus YNL067W, strain RPL9B, active compounds read low 1.01 | S. cerevisiae deletion strains, locus YNL071W, strain lat1, active compounds read low 0.991 | S. cerevisiae deletion strains, locus YNL128W, strain TEP1, active compounds read low 1.05 | S. cerevisiae deletion strains, locus YNL153C, strain GIM3, active compounds read low 0.979 and 1.17 | S. cerevisiae deletion strains, locus YNL175C, strain NOP13, active compounds read low 0.997 | S. cerevisiae deletion strains, locus YNL183C, strain NPR1, active compounds read low 0.915 | S. cerevisiae deletion strains, locus YNL197C, strain WHI3, active compounds read low 1.01 | S. cerevisiae deletion strains, locus YNL209W, strain ssb2, active compounds read low 0.998 | S. cerevisiae deletion strains, locus YNL224C, strain SQS1, active compounds read low 0.995 | S. cerevisiae deletion strains, locus YNL233W, strain BNI4, active compounds read low 0.985 | S. cerevisiae deletion strains, locus YNL248C, strain rpa49, active compounds read low 0.982 | S. cerevisiae deletion strains, locus YNL250W, strain rad50, active compounds read low 1 | S. cerevisiae deletion strains, locus YNL271C, strain bni1, active compounds read low 1.01 | S. cerevisiae deletion strains, locus YNL298W, strain CLA4, active compounds read low 1.03 | S. cerevisiae deletion strains, locus YNL307C, strain MCK1, active compounds read low 1.03 | S. cerevisiae deletion strains, locus YNL322C, strain KRE1 (second series), active compounds read low 0.992 | S. cerevisiae deletion strains, locus YNL322C, strain KRE1, active compounds read low 1 | S. cerevisiae deletion strains, locus YNR049C, strain mso1, active compounds read low 0.99 | S. cerevisiae deletion strains, locus YNR052C, strain pop2, active compounds read low 1.01 | S. cerevisiae deletion strains, locus YOL006C, strain TOP1, active compounds read low 1.04 | S. cerevisiae deletion strains, locus YOL012C, strain htz1 0.826 | S. cerevisiae deletion strains, locus YOL147C, strain pex11, active compounds read low 1.01 | S. cerevisiae deletion strains, locus YOR001W, strain rrp6, active compounds read low 1.01 | S. cerevisiae deletion strains, locus YOR061W, strain CKA2, active compounds read low 1.01 | S. cerevisiae deletion strains, locus YOR069W, strain VPS5, active compounds read low 1.01 | S. cerevisiae deletion strains, locus YOR070C, strain gyp1, active compounds read low 0.993 | S. cerevisiae deletion strains, locus YOR080W, strain dia2, active compounds read low 0.994 | S. cerevisiae deletion strains, locus YOR083W, strain WHI5 (second series), active compounds read low 0.99 | S. cerevisiae deletion strains, locus YOR083W, strain WHI5, active compounds read low 0.968 | S. cerevisiae deletion strains, locus YOR106W, strain vam3, active compounds read low 0.967 | S. cerevisiae deletion strains, locus YOR136W, strain idh2, active compounds read low 1 | S. cerevisiae deletion strains, locus YOR144C, strain elg1, active compounds read low 0.998 | S. cerevisiae deletion strains, locus YOR184W, strain ser1, active compounds read low 1 | S. cerevisiae deletion strains, locus YOR231W, strain MKK1, active compounds read low 0.984 | S. cerevisiae deletion strains, locus YOR265W, strain rbl2, active compounds read low 0.992 | S. cerevisiae deletion strains, locus YOR270C, strain vph1, active compounds read low 0.97 | S. cerevisiae deletion strains, locus YOR290C, strain snf2, active compounds read low 0.99 | S. cerevisiae deletion strains, locus YOR316C, strain cot1, active compounds read low 1.02 | S. cerevisiae deletion strains, locus YPL051W, strain arl3, active compounds read low 0.99 | S. cerevisiae deletion strains, locus YPL055C, strain LGE1, active compounds read low 0.968 | S. cerevisiae deletion strains, locus YPL078C, strain atp4, active compounds read low 0.979 | S. cerevisiae deletion strains, locus YPL106C, strain sse1, active compounds read low 0.958 | S. cerevisiae deletion strains, locus YPL240C, strain hsp82, active compounds read low 0.999 | S. cerevisiae deletion strains, locus YPL241C, strain CIN2, active compounds read low 1.01 and 1 | S. cerevisiae deletion strains, locus YPL256C, strain CLN2, active compounds read low 0.979 | S. cerevisiae deletion strains, locus YPR119W, strain clb2, active compounds read low 1 | S. cerevisiae deletion strains, locus YPR141C, strain kar3, active compounds read low 1.01 | S. cerevisiae deletion strains, locus YPR163C, strain tif3, active compounds read low 1.01 | S. cerevisiae deletion strains, locus YPR167C, strain met16, active compounds read low 1 | S. cerevisiae deletion strains, strain wtn01, active compounds read low 1.01 | S. cerevisiae strains, strain wild type, active compounds read low 1
